Most compounds without a hit are left out; they make up all but 3.4% or so of the library.
TEAD-YAP inh: TEAD-YAP interaction inhibition. HEK-TIYL cells, TEAD-Gal4/YAP UAS-luciferase luminescence. inhibition, % at 9.12 µM. hit rate 1.4% among 640,000; in the data active = inhibition above about 32%
FBW7 activator: activators of human E3 ligase FBW7 | AlphaScreen FBW7–phospho-cyclin E peptide binding, activator screen | normalized activity (activation), % at 26.1 µM | hit rate 0.13% among 650,000 | AID 1259310; in the data active = normalized activity above about 1.9%;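 note: purified mutant Fbw7 with reduced substrate affinity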
GPR151 ag: activates the human receptor GPR151 | Q8TDV0 | PathHunter beta-arrestin GPR151 cells, luminescence | activation, % at 11.2 µM | hit rate 1% among 650,000 | AID 1508602; in the data active = activation above about 4.9%
Target sequence (Q8TDV0 whole entry, looked up): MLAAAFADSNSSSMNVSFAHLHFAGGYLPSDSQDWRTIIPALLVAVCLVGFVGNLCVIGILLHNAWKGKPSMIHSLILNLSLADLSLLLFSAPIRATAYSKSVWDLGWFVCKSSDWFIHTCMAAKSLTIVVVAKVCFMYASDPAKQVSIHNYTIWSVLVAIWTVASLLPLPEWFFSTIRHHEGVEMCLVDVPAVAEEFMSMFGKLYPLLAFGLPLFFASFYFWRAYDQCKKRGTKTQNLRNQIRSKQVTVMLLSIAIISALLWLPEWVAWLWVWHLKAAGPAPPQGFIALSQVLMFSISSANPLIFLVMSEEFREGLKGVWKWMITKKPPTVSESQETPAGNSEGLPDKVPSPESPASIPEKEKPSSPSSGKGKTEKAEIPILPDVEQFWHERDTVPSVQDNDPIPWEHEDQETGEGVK
MITF inh: inhibitors of human MITF. inhibition, % at 2.6 µM. O75030. AlphaScreen MITF homodimerization, bead proximity signal. AID 1259374. hit rate 0.91% among 650,000; in the data active = inhibition above about 50%
Numbers stand for hits; n = inactive; x = no result shown.

SMILES	TEAD-YAP inh	FBW7 activator	GPR151 ag	MITF inh
Cc1ccc(-c2nc3cc(N)ccc3o2)cc1	54	n	n	n
O=C(CC1CCCC1)NCC1CCC2(CCN(C(=O)c3ccc(F)cc3)CC2)O1 (configuration not stated)	n	2.0	n	n
COc1cccc(/C=N/NC(=O)c2cc(-c3ccc(C)cc3)n[nH]2)c1	45	n	n	n
COc1ccc(C(=O)Nc2ccc(NC(C)=O)cc2)cc1	n	n	n	n
CN(C(=O)c1cccc(S(=O)(=O)N2CCCCC2)c1)c1ccccc1	n	n	n	n
O=C(CSc1nc2[nH]ncc2c(=O)n1-c1cccc(C(F)(F)F)c1)Nc1ccc2c(c1)OCCO2	n	n	n	n
CCCCN(C)C(=O)CCC(=O)n1ncc2c(C)cccc21	n	n	n	n
CCS(=O)(=O)c1ncc(Cl)c(C(=O)Nc2ccc(OC)c(Cl)c2)n1	50	n	n	n
CCOC(=O)CNS(=O)(=O)c1cc(-c2nnc(Nc3ccc(Cl)c(Cl)c3)c3ccccc23)ccc1C	n	2.2	n	n
CCOC1(OCC)N=C(N)C2(C#N)C(c3cccc(Br)c3)C12C#N (configuration not stated)	n	n	n	n
CCC(=O)n1cc(/C=c2/sc3nc4cc(C)c(C)cc4n3c2=O)c(-c2ccc(F)cc2)n1	n	n	n	n
CC(=O)N(/C=C1/Sc2ccccc2C1=O)c1ccc(C)cc1	59.3	n	n	n
O=C(CN1C(=O)/C(=C\c2ccccc2Br)Oc2ccccc21)NC1CCCC1	57	n	n	n
Cc1cccc(NC(=O)CC(NCCO)C(=O)O)c1 (configuration not stated)	n	n	n	n
O=C(c1ccc2cncc(-c3ccccc3)c2n1)N1CCC(O)CC1	51	n	n	n
CCOc1ccc(N(C(C)C(=O)Nc2ccccc2Cl)S(C)(=O)=O)cc1 (configuration not stated)	n	n	n	n
COc1ccccc1[C@@H]1Nc2ccc(C(=O)O)cc2[C@@H]2C=CC[C@@H]21	n	n	n	n
O=C(c1ccc(I)cc1)N1CCN(c2ccc(O)cc2)CC1	n	n	n	n
O=C(CC1CSc2nccc(=O)n21)NCCC(c1ccccc1)c1ccccc1 (configuration not stated)	n	n	n	n
CC(C)(Oc1ccc(Cl)cc1)C(=O)N1CCCC1	n	n	n	n
Cc1cc(Cl)ccc1NC(=O)Cn1cnc2scc(-c3ccccc3)c2c1=O	n	n	n	n
O=C(Nc1ccc2ccccc2c1)/C(=C/c1ccc2c(c1)OCO2)NC(=O)c1ccccc1Br	n	n	n	n
CCOC(=O)c1c(C)[nH]c(-c2csc(N)n2)c1C	32	n	n	n
Cc1ccccc1N1C(=O)NC(=O)/C(=C\c2ccc(N3CCCCC3)o2)C1=O	n	n	n	n
CC(C)C(=O)N1CC[C@@H]2[C@H](CCCN2C(=O)c2cccc(F)c2)C1	n	n	n	n
SMILES	TEAD-YAP inh	FBW7 activator	GPR151 ag	MITF inh
CCOc1ccc(N(C(C)C(=O)Nc2ccccc2C(=O)OC)S(C)(=O)=O)cc1 (configuration not stated)	35	n	n	n
COc1ccc(Cc2nnc(NC(=O)c3ccc([N+](=O)[O-])cc3)s2)cc1OC	n	n	n	n
Cc1cccc(NC(c2ccc(Cl)cc2)c2ccc3cccnc3c2O)n1 (configuration not stated)	90	n	n	n
COc1ccc(/C=N/NC(=O)CCC(=O)Nc2ccc(Cl)cc2C)cc1OC	n	n	n	n
CN1CCN(CC(=O)NCc2ccc(F)cc2)CC1	n	n	n	n
O=C(Cn1cnc2c(-c3ccc(F)cc3)csc2c1=O)NCc1ccccc1	49	n	n	n
COc1ccccc1C(=O)NNC(=O)c1ccccn1	40.6	n	n	n
CCNc1nc(OC)nc(Oc2ccc(=O)n(-c3ccccc3)n2)n1	n	n	n	n
N#CC(/C(=N/S(=O)(=O)c1ccc(F)cc1)c1ccccc1)c1ccccn1 (configuration not stated)	n	n	n	n
N#CC(NC(=O)c1ccc(Cl)cc1)=C(Cl)Cl	37	n	n	n
O=C(Nc1ccc(Br)cc1)c1ccc(F)c(S(=O)(=O)NCC2CCCO2)c1 (configuration not stated)	50.1	n	n	n
CC(=O)Nc1cccc(-c2cnc3c(N4CCN(C(=O)c5ccco5)CC4)nccn23)c1	93	n	n	n
COc1ccc(OCC(=O)Nc2ccc(-c3cc4ccccc4oc3=O)cc2)cc1	43.3	n	n	n
FC(F)(F)c1cccc(CNc2nc(Oc3ccccc3)nc3c2ncn3-c2ccsc2)c1	74	n	n	n
COc1ccc(N2C(=O)CSC2c2cccc([N+](=O)[O-])c2)c(OC)c1 (configuration not stated)	46	n	n	n
COc1ccccc1-c1cc(C(=O)Nc2cc(OC)c(OC)c(OC)c2)no1	46	n	n	n
COc1ccc2c(c1)nc(SCc1ccccc1)n2C	n	2.0	n	n
CC(C)c1ccc(NC(=O)C2C3C=CC4(O3)C2C(=O)N(CCCN2CCN(C)CC2)C4C(=O)NC2CCCCC2)cc1 (configuration not stated)	n	n	n	n
COc1cccc(C2CC(=O)N3C(=C2C#N)SCC3(O)c2cccc(OC)c2)c1 (configuration not stated)	51	n	n	n
NS(=O)(=O)c1ccc(Cl)c([N+](=O)[O-])c1	n	n	n	n
CCSc1nc2sccn2c(=O)c1C(=O)N(C)C(C)C	n	n	n	n
CCOC(=O)c1ccc(NC(=O)C2CCN(C(=O)c3ccc([N+](=O)[O-])cc3)CC2)cc1	n	n	n	n
COc1ccc(C2C(C(C)=O)=C(O)C(=O)N2c2nc3ccccc3s2)c(OC)c1 (configuration not stated)	47	n	n	n
COc1cc2c(cc1OC)C(COc1ccc(F)cc1)N(C(=O)C1CC1)CC2 (configuration not stated)	n	n	n	n
Cc1cc2cc(CN(CCO)S(=O)(=O)c3ccc(F)cc3)c(=O)[nH]c2cc1C	n	n	n	n
SMILES	TEAD-YAP inh	FBW7 activator	GPR151 ag	MITF inh
N[C@H](Cc1ccccc1)C(=O)Nc1cc(-c2ccncc2)c[nH]c1=O	n	n	n	n
CC(C)n1c(NCCCN2CCCC2=O)nc2c(Nc3ccccc3)ncnc21	35	n	n	n
Nn1c(SCc2cc(=O)oc3cc(O)c(O)cc23)nnc1-c1ccncc1	n	n	n	85
CCCNC(=O)c1cc(-c2ccc(Br)cc2)on1	n	n	n	n
O=C(C1c2ccccc2Oc2ccccc21)N1CCCCCC1	n	n	n	n
Cc1ccc(NC(=O)C2CCCN(S(=O)(=O)c3ccc4c(c3)oc(=O)n4C)C2)c(C)c1 (configuration not stated)	n	n	n	n
CC(C)CNS(=O)(=O)c1ccc(OCC(=O)Nc2ccc(F)cc2F)c(Cl)c1	n	n	n	n
CCC[n+]1cccc2ccc3cccnc3c21	53.8	n	n	n
CCOC(=O)c1cnc2ccc(OCC)cc2c1NCCCN(CC)CC	33	n	n	n
Cn1c(SCC(=O)Nc2nccs2)nnc1-c1ccc(Cl)cc1	n	n	n	n
C=CCC1S/C(=N\N=C\c2cccc([N+](=O)[O-])c2)NC1=O (configuration not stated)	n	2.3	n	n
COc1ccccc1OCc1nnc(SCC(=O)N(C)C)o1	n	n	n	n
Cc1ccc(CNc2ccc3ncc(-c4cccc(CN)c4)n3n2)c(C)c1	n	n	n	n
COC(=O)c1c(C)oc2ccc(NS(=O)(=O)c3ccc(C(C)(C)C)cc3)cc12	n	n	n	n
Cn1c(Nc2nc(NCc3cccc(C(F)(F)F)c3)c3ncn(-c4ccccc4)c3n2)nc2ccccc21	n	n	n	n

Bioassay records (PubChem BioAssay)
